The results in this text go back to PubChem BioAssay (Tox21).

Structures are written as SMILES. “And” between values parts separate entries of the source, which are not always exact repeats. Identical values can stand only once. Records with an inconclusive call do not appear. The source made the active and inactive calls. Unless noted, calls come from the whole dose curve.

Assay [1] in a line: Nuclear factor erythroid 2-related factor 2/antioxidant responsive element (Nrf2/ARE) small molecule agonists: qHTS cell viability counter screen in human keratinocytes (AID 1919968; active = well fitted cell-killing curve with a large enough effect in the repeat runs; note: nearly all actives have a fitted effect of over 55% in size). The method, boiled down: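 After a 5 h attachment period, ARE-reporter keratinocytes were dosed with compounds in DMSO and then cultured 23 h at 37 C. Cell viability came from CellTiter-Fluor signal read after a further 1 h.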
A general note: Quantitative high-throughput screening tests each substance at several concentrations.

Assay [2] is described as follows: Nuclear factor erythroid 2-related factor 2/antioxidant responsive element (Nrf2/ARE) small molecule agonists: luciferase reporter gene qHTS assay in human keratinocytes (AID 1919969). Note: nearly all actives have a fitted effect of over 35% in size. Note: potency is the fitted concentration of half-maximal effect. A general note: A reporter such as luciferase makes a cellular process visible.
Assay [3] has as its target Gonadotropin-releasing hormone receptor (Homo sapiens) (UniProt P30968). Kind of assay: Human gonadotropin-releasing hormone receptor (GnRHR) small molecule agonists, calcium flux assay in GnRHR-HEK293 cells (AID 1920063). Note: nearly all actives have a fitted effect of over 35% in size. Put shortly: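 We seeded human GnRHR-expressing HEK293 cells for 18 hours, loaded them with calcium dye for an hour at 37 C, added test compounds, and recorded fluorescence intensity kinetically for three minutes.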
Background: A change in cytosolic calcium serves as a functional read-out for many receptors and channels.

Assay [4] is described as follows: G protein-coupled receptor (GPCR) small molecule agonists, calcium flux assay: HEK293 wild type cell line counter screen (AID 1920065). Put shortly: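 Calcium-sensitive dye, loaded 1 h at 37 C into cells cultured 18 h, reports compound-evoked calcium release as fluorescence (Ex/Em 480/540), measured over 3 min. Agonist mode; 15-point titrations, triplicate.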
A short description of assay [5]: p53 small molecule agonists, cell-based qHTS assay with rat liver microsomes (AID 1963578). The method, boiled down: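 With rat liver microsomes and NADPH present (0.5 mg/mL final each), p53RE-bla cells are treated with compound for 16 h at 37 C. LiveBLAzer detection mixture is then applied for 2 h at room temperature in the dark.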
Assay [6] in a line: p53 small molecule agonists, cell-based qHTS assay with human liver microsomes: qHTS cell viability counter screen (AID 1963579). Note: nearly all actives have a fitted effect of over 45% in size. Put shortly:
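In this multiplexed counter screen, the reporter plates were subsequently treated with CellTiter-Glo so that cell viability, reflected by luminescence, could be recorded for p53RE-bla cells dosed 16 h with compounds under microsomal activation (HLM and NADPH).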

A short description of assay [7]: p53 small molecule agonists, cell-based qHTS assay with rat liver microsomes: qHTS cell viability counter screen (AID 1963580). Note: nearly all actives have a fitted effect of over 45% in size. Put shortly: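 HCT-116 p53RE-bla, 4,000 cells/well, 5 h pre-incubation; cpd + rat liver microsomes 0.5 mg/mL + NADPH 0.5 mg/mL (final); 16 h, 37 C; CellTiter-Glo, 30 min RT; luminescence.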
Assay [8] is described as follows: p53 small molecule agonists, cell-based qHTS assay: qHTS cell viability counter screen (AID 1963581). Note: nearly all actives have a fitted effect of over 45% in size. The method, boiled down:
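Following 5 h attachment, HCT-116 p53RE-bla cells took up compound for 16 h at 37 C; the reporter was read with B/G FRET substrate (2 h RT), and viability then via CellTiter-Glo ATP luminescence.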

Assay [9] in a line: p53 small molecule agonists, cell-based qHTS assay (AID 1963582; active = well fitted activation curve with a large enough effect in the signal ratio in the repeat runs, not every such curve was filed as active; the % refers to the signal ratio). Put shortly:
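In this cell-based concentration-response screen, a p53 response element drives beta-lactamase; cells received DMSO-borne compounds after 5 h culture and were incubated a further 16 h before FRET substrate development.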

Assay [10] has as its target 5-hydroxytryptamine receptor 2A (Homo sapiens) (UniProt P28223). Put plainly: 5-hydroxytryptamine receptor 2A (HTR2A) small molecule antagonists, cell-based qHTS assay (AID 1963586). Note: nearly all actives have a fitted effect of over 45% in size. Note: potency is the fitted concentration of half-maximal effect. The method, boiled down: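 Antagonist-mode intracellular calcium assay: DOI (4 nM) added after 5 min compound pre-incubation at room temperature to dye-loaded HTR2A-CHO cells. Fluorescence followed for 3 min, sampled every second.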

For assay [11] the target is unchanged. Put plainly: 5-hydroxytryptamine receptor 2A (HTR2A) small molecule agonists, cell-based qHTS assay (AID 1963587). Note: nearly all actives have a fitted effect of over 30% in size. The method, boiled down:
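Kinetic calcium-flux fluorescence (2 min, 1 sec intervals) after compound addition in agonist mode. HTR2A-CHO cells were cultured 18 h, then dye-loaded 1 h at 37 C.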

Assay [12] concerns the target Muscarinic acetylcholine receptor M1 (Homo sapiens) (UniProt P11229). Put plainly: Cholinergic receptor muscarinic 1 (CHRM1) small molecule agonists, cell-based qHTS assay (AID 1963589). Note: nearly all actives have a fitted effect of over 35% in size. Put shortly: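 Measures agonist-induced intracellular calcium rise. Stable human CHRM1 CHO line, 1 h dye load at 37 C, compounds from DMSO, kinetic fluorescence read.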
Assay [13] is described as follows: cAMP Responsive Elements (CRE) small molecule agonists, cell-based qHTS assay (AID 1963590). The method, boiled down: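 A CRE-responsive beta-lactamase reporter in HEK 293T cells was used. Treatment ran 3 h at 37 C; detection used LiveBLAzer B/G FRET substrate for 2 h at room temperature.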
The nature of assay [14]: cAMP Responsive Elements (CRE) small molecule antagonists, cell-based qHTS assay (AID 1963591; active = well fitted inhibition curve with a large enough effect in the signal ratio in the repeat runs, not every such curve was filed as active; the % refers to the signal ratio). The method, boiled down:
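HEK293T cells carrying a CRE-driven beta-lactamase reporter receive compound and NKH477 (0.25 uM final) for 3 h. Fluorescence from LiveBLAzer B/G FRET substrate is read after 2 h at room temperature.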

In assay [15] the target is Beta-2 adrenergic receptor (Homo sapiens) (UniProt P07550). Put plainly: Adrenergic beta2 receptor (ADRB2) small molecule antagonists, cell-based qHTS assay (AID 1963592). Note: series mostly up to about 92 µM; nearly all actives have a fitted effect of over 50% in size. The method, boiled down:
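Cells (CHO, stable ADRB2 overexpression) incubated 18-20hr at 37C; compounds added from DMSO; agonist mix (1nM isoproterenol, 100uM IBMX, 25uM Ro-20-1724) added; 0.5hr RT; d2-cAMP and anti-cAMP-cryptate added; 1hr RT; 665/615 nm read.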

The target is the same in assay [16]. Kind of assay: Adrenergic beta2 receptor (ADRB2) small molecule agonists, cell-based qHTS assay (AID 1963593).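 Note: CHO cells stably overexpressing human ADRB2.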 The method, boiled down:
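CHO cells stably over-expressing ADRB2 were plated overnight at 37C, then dosed with compounds plus a stimulation mix containing 100uM IBMX and 25uM Ro-20-1724 for 0.5hr at room temperature. cAMP was measured by HTRF competition, 1hr.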

Assay [17] concerns the target D(2) dopamine receptor (Homo sapiens) (UniProt P14416). Put plainly: Dopamine D2 receptor (DRD2) small molecule antagonists, cell-based qHTS assay (AID 1963595; active = well fitted inhibition curve with a large enough effect in the signal ratio in the repeat runs, with a control signal flat; the % refers to the signal ratio). The method, boiled down: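 In this cell-based antagonist screen, compounds act for 10 min at room temperature before a 30 min challenge with 12 nM quinpirole and 200 nM NKH477. cAMP is quantified by HTRF competition in DRD2-HEK293 cells containing 0.1 mM Ro20-1724.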

The nature of assay [18]: p53 small molecule agonists, cell-based qHTS assay with human liver microsomes (AID 1963577).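 Note: p53 response element beta-lactamase reporter cells with liver microsomes plus NADPH.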 The method, boiled down: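 16 h, 37 C exposure of p53RE-bla cells to compounds with human liver microsomes and NADPH (0.5 mg/mL final each); detection via LiveBLAzer mixture, 2 h dark at room temperature.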
In assay [19] the target is D(2) dopamine receptor (Homo sapiens) (UniProt P14416). Kind of assay: Dopamine D2 receptor (DRD2) small molecule agonists, cell-based qHTS assay (AID 1963594). Note: nearly all actives have a fitted effect of over 35% in size. The method, boiled down:
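cAMP accumulation in DRD2-HEK293 cells measured by HTRF after 1 h detection; compounds added 10 min before NKH477 (200nM […]) forskolin-analogue stimulation, 30 min at room temperature, with Ro20-1724 present at 0.1 mM final.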

The target in assay [20] is Muscarinic acetylcholine receptor M1 (Homo sapiens) (UniProt P11229). Kind of assay: Cholinergic receptor muscarinic 1 (CHRM1) small molecule antagonists, cell-based qHTS assay (AID 1963588). Note: nearly all actives have a fitted effect of over 40% in size. The method, boiled down: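 CHRM1-CHO calcium-flux assay, antagonist mode. Cells were seeded 18 h, dye-loaded 1 h at 37 C and given compound for 5 min at RT, then acetylcholine was added at 50nM. FDSS fluorescence was read 3 min; 15 concentrations, three runs.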
Chain of Muscarinic acetylcholine receptor M1 (Homo sapiens) (P11229 whole entry, looked up): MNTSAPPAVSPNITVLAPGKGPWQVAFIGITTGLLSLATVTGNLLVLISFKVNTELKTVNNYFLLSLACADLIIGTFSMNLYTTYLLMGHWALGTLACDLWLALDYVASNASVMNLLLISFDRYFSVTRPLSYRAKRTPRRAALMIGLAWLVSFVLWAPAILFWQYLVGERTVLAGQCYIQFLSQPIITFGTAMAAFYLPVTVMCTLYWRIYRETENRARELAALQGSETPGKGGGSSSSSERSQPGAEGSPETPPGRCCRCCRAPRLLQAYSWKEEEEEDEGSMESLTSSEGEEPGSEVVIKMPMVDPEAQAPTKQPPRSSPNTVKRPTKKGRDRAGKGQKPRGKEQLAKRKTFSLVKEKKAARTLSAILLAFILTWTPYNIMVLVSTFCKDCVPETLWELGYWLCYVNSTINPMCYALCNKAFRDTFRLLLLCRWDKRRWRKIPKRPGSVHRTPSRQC

Chain of Gonadotropin-releasing hormone receptor (Homo sapiens) (P30968 whole entry, looked up): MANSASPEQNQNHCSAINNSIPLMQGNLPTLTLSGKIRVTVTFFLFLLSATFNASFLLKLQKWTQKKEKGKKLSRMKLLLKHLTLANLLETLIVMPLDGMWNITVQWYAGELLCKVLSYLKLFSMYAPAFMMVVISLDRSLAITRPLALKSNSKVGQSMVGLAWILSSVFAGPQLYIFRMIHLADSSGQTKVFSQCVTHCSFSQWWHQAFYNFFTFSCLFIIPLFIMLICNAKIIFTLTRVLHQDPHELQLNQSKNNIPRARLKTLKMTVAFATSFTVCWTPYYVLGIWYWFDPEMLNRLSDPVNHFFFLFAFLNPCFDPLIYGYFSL
Chain of D(2) dopamine receptor (Homo sapiens) (P14416 whole entry, looked up): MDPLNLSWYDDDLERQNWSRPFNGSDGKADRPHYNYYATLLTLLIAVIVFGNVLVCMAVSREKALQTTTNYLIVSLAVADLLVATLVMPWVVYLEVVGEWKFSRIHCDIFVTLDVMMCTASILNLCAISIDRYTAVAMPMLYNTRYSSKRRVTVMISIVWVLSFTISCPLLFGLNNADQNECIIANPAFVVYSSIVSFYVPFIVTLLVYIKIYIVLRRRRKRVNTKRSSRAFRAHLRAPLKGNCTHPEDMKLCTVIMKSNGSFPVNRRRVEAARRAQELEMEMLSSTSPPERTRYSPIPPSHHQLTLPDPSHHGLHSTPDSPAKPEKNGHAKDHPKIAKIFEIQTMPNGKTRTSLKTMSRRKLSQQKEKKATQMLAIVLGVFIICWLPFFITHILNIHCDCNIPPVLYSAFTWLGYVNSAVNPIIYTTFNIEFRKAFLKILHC
Chain of Beta-2 adrenergic receptor (Homo sapiens) (P07550 whole entry, looked up): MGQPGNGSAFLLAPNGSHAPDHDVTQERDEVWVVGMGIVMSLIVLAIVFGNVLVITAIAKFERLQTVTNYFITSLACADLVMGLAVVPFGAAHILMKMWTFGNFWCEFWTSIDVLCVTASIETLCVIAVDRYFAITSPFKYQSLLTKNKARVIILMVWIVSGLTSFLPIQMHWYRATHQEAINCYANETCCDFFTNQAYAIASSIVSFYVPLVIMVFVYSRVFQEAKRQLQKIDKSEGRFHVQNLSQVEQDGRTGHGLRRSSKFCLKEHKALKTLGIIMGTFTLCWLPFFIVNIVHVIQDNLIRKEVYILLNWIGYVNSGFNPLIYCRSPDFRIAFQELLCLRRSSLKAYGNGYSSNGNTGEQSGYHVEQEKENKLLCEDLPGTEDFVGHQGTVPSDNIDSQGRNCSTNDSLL
Chain of 5-hydroxytryptamine receptor 2A (Homo sapiens) (P28223 whole entry, looked up): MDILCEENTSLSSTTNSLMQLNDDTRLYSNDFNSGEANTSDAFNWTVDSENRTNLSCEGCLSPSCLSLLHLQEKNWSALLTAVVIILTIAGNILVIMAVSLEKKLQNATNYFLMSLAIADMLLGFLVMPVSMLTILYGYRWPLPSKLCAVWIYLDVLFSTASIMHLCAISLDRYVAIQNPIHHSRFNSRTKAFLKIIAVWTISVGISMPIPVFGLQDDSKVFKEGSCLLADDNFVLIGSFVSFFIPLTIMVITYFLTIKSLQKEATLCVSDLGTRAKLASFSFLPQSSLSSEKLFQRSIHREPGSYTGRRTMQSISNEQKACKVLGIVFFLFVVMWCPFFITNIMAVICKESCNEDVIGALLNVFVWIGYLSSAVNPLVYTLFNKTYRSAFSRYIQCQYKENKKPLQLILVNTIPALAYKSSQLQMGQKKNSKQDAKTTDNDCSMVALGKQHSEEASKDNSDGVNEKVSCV

For the compound `OC1(c2ccc(Cl)cc2)CCNCC1`, the Potency entry in assay [1], in assay [2], in [3], in [4], in [5] and in assay [6] was “inactive” each time. Besides, the Potency entry in [7], in assay [8], in [9], in [10], in [11] and in assay [12] was “inactive” in each case. Also, the Potency result in assay [13], in assay [14], in assay [15], in assay [16] and in assay [17] was “inactive” throughout.

Take `C=C(CC)C(=O)c1ccc(OCC(=O)O)c(Cl)c1Cl`: the Potency entry in assay [1], in [3], in [4], in [18], in [5] and in [6] was “inactive” each time. The Potency entry in assay [7], in [8], in [15], in [16], in assay [19] and in assay [17] was “inactive” each time. For the same compound, in [2], the Potency is 24.2 µM (active) and 29.8 µM (active).

On to `C1CCC2OC2C1` (configuration not stated), for which the Potency entry in assay [1], in [2], in assay [3], in assay [4], in [18] and in [5] was “inactive” throughout. The Potency entry in assay [6], in assay [7], in assay [9], in [10], in assay [11] and in [20] was “inactive” each time. Further, the Potency result in assay [12], in assay [13], in [14], in assay [15], in assay [19] and in assay [17] was “inactive” in each case.

With `Cc1cc(CCC(=O)OCCOCCOCCOC(=O)CCc2cc(C)c(O)c(C(C)(C)C)c2)cc(C(C)(C)C)c1O`, the Potency result in [1], in [2], in [3], in [4], in assay [18] and in assay [6] was “inactive” each time. Besides, the Potency entry in assay [7], in assay [8], in assay [9], in assay [10], in assay [11] and in assay [20] was “inactive” in each case. The Potency entry in assay [12], in [13], in [15], in assay [19] and in assay [17] was “inactive” in each case.

In the case of `CCN(CC)CCN`, the Potency entry in assay [1], in assay [2], in [3], in assay [4], in assay [18] and in assay [5] was “inactive” each time. The Potency entry in assay [6], in [8], in [9], in assay [10], in [11] and in [20] was “inactive” in each case. In addition, the Potency entry in [12], in assay [13], in [14], in [15], in assay [16] and in [19] was “inactive” in each case. The Potency result in assay [17] was “inactive”.

As to `CN(C1CCCCC1)S(=O)(=O)c1ccccc1N`, the Potency result in assay [1], in assay [2], in assay [3], in [4], in assay [18] and in assay [5] was “inactive” each time. Further, the Potency result in [6], in [7], in [8], in [9], in assay [20] and in assay [12] was “inactive” throughout. Further, the Potency result in assay [13], in assay [14], in assay [15], in assay [16], in assay [19] and in [17] was “inactive” in each case. The Potency in [10] is 37.5 µM (active).

In the case of `CCCC/C=C\CCCCCCCCCC=O`, the Potency entry in assay [1], in [2], in assay [3], in assay [4], in assay [18] and in [5] was “inactive” in each case. Moreover, the Potency entry in assay [6], in assay [7], in assay [8], in assay [9], in assay [11] and in [20] was “inactive” throughout. Besides, the Potency entry in [12], in [13], in assay [14], in assay [15], in assay [16] and in [19] was “inactive” in each case. For the same compound, the Potency entry in [17] is “inactive”.
